# Results as given in the supplement of paper PMC9794691.
# ± gives the standard deviation of the averaged measurements.
# Tested on: PC9
# Assay: area under confluence curve of osimertinib + compound combination regimen (DTP regrowth); compare to osimertinib-only DTP control AUC of the same experiment (AUC (confluence x time, arbitrary))
# Method: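 compare to osimertinib-only DTP control AUC of the same experiment; Long-term drug-tolerant persister (DTP) screen in EGFR-mutant NSCLC cell lines in 48-well plates. The test compound was given at one fixed dose with osimertinib, either upfront (from day 0 to the DTP stage at 10-21 days, then drug-free medium) or sequentially (osimertinib alone to the DTP stage, then the test compound). IncuCyte confluence was tracked until osimertinib-only controls regrew, and AUC was computed in Prism. AUC scale depends on experiment duration, so each row carries the same-experiment osimertinib-only DTP and DMSO control AUCs; combination activity = control minus combo AUC. Osimertinib dose not stated.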
# [1] = test compound dose 1000 nM, dosing schedule: sequential, osimertinib-only DTP control AUC in same experiment: 4730, DMSO control AUC in same experiment: 72888
# [2] = test compound dose 1000 nM, dosing schedule: sequential, osimertinib-only DTP control AUC in same experiment: 9508, DMSO control AUC in same experiment: 26668
# [3] = test compound dose 1000 nM, dosing schedule: upfront, osimertinib-only DTP control AUC in same experiment: 8775, DMSO control AUC in same experiment: 72888
# [4] = test compound dose 1000 nM, dosing schedule: upfront, osimertinib-only DTP control AUC in same experiment: 11298, DMSO control AUC in same experiment: 26668
smiles,measurement,setting,value
C[C@@]1(C(=O)Nc2ccc(F)nc2)CCCN1c1nc(Nc2cc(C3CC3)n[nH]2)c2cccn2n1 + C=CC(=O)Nc1cc(Nc2nccc(-c3cn(C)c4ccccc34)n2)c(OC)cc1N(C)CCN(C)C [osimertinib],area under confluence curve,"test compound dose 100 nM, dosing schedule: sequential, osimertinib-only DTP control AUC in same experiment: 1963, DMSO control AUC in same experiment: 30580",219 ± 17
same,area under confluence curve,"test compound dose 100 nM, dosing schedule: sequential, osimertinib-only DTP control AUC in same experiment: 12502, DMSO control AUC in same experiment: 49143",7400
same,area under confluence curve,"test compound dose 100 nM, dosing schedule: sequential, osimertinib-only DTP control AUC in same experiment: 14708, DMSO control AUC in same experiment: 21341",3460
same,area under confluence curve,"test compound dose 100 nM, dosing schedule: upfront, osimertinib-only DTP control AUC in same experiment: 8618, DMSO control AUC in same experiment: 30580",4520 ± 430
same,area under confluence curve,"test compound dose 100 nM, dosing schedule: upfront, osimertinib-only DTP control AUC in same experiment: 21313, DMSO control AUC in same experiment: 21341",7730
same,area under confluence curve,"test compound dose 100 nM, dosing schedule: upfront, osimertinib-only DTP control AUC in same experiment: 28310, DMSO control AUC in same experiment: 49143",13100
C=CCn1c(=O)c2cnc(Nc3ccc(N4CCN(C)CC4)cc3)nc2n1-c1cccc(C(C)(C)O)n1 + C=CC(=O)Nc1cc(Nc2nccc(-c3cn(C)c4ccccc34)n2)c(OC)cc1N(C)CCN(C)C [osimertinib],area under confluence curve,"test compound dose 100 nM, dosing schedule: sequential, osimertinib-only DTP control AUC in same experiment: 15001, DMSO control AUC in same experiment: 22064",13500
same,area under confluence curve,"test compound dose 100 nM, dosing schedule: sequential, osimertinib-only DTP control AUC in same experiment: 15044, DMSO control AUC in same experiment: 30604",11300
same,area under confluence curve,"test compound dose 100 nM, dosing schedule: upfront, osimertinib-only DTP control AUC in same experiment: 20672, DMSO control AUC in same experiment: 30604",16100
same,area under confluence curve,"test compound dose 100 nM, dosing schedule: upfront, osimertinib-only DTP control AUC in same experiment: 24924, DMSO control AUC in same experiment: 22064",20200
COc1nnc2ccc(N3CCC(c4ccc(OCCN5CCN(C)C(=O)[C@H]5C)cc4)CC3)nn12 + C=CC(=O)Nc1cc(Nc2nccc(-c3cn(C)c4ccccc34)n2)c(OC)cc1N(C)CCN(C)C [osimertinib],area under confluence curve,"test compound dose 300 nM, dosing schedule: sequential, osimertinib-only DTP control AUC in same experiment: 3562, DMSO control AUC in same experiment: 31840",2500
same,area under confluence curve,"test compound dose 300 nM, dosing schedule: sequential, osimertinib-only DTP control AUC in same experiment: 10968, DMSO control AUC in same experiment: 21594",7840
same,area under confluence curve,"test compound dose 300 nM, dosing schedule: sequential, osimertinib-only DTP control AUC in same experiment: 12231, DMSO control AUC in same experiment: 19076",5480
same,area under confluence curve,"test compound dose 300 nM, dosing schedule: sequential, osimertinib-only DTP control AUC in same experiment: 12891, DMSO control AUC in same experiment: 44384",2120
same,area under confluence curve,"test compound dose 300 nM, dosing schedule: upfront, osimertinib-only DTP control AUC in same experiment: 16535, DMSO control AUC in same experiment: 19076",15300
same,area under confluence curve,"test compound dose 300 nM, dosing schedule: upfront, osimertinib-only DTP control AUC in same experiment: 16570, DMSO control AUC in same experiment: 44384",19700
same,area under confluence curve,"test compound dose 300 nM, dosing schedule: upfront, osimertinib-only DTP control AUC in same experiment: 17834, DMSO control AUC in same experiment: 21594",15800
same,area under confluence curve,"test compound dose 300 nM, dosing schedule: upfront, osimertinib-only DTP control AUC in same experiment: 19015, DMSO control AUC in same experiment: 31840",27400
CN1CCN(CCOc2cc(OC3CCOCC3)c3c(Nc4c(Cl)ccc5c4OCO5)ncnc3c2)CC1 [Saracatinib] + C=CC(=O)Nc1cc(Nc2nccc(-c3cn(C)c4ccccc34)n2)c(OC)cc1N(C)CCN(C)C [osimertinib],area under confluence curve,"test compound dose 300 nM, dosing schedule: sequential, osimertinib-only DTP control AUC in same experiment: 9267, DMSO control AUC in same experiment: 19507",4570
same,area under confluence curve,"test compound dose 300 nM, dosing schedule: sequential, osimertinib-only DTP control AUC in same experiment: 12589, DMSO control AUC in same experiment: 28243",8930
same,area under confluence curve,"test compound dose 300 nM, dosing schedule: upfront, osimertinib-only DTP control AUC in same experiment: 10534, DMSO control AUC in same experiment: 19507",1600
same,area under confluence curve,"test compound dose 300 nM, dosing schedule: upfront, osimertinib-only DTP control AUC in same experiment: 16088, DMSO control AUC in same experiment: 28243",16200
Oc1nc(-c2ccc(C(F)(F)F)cc2)nc2c1CSCC2 + C=CC(=O)Nc1cc(Nc2nccc(-c3cn(C)c4ccccc34)n2)c(OC)cc1N(C)CCN(C)C [osimertinib],area under confluence curve,"test compound dose 300 nM, dosing schedule: sequential, osimertinib-only DTP control AUC in same experiment: 12502, DMSO control AUC in same experiment: 49143",9570
same,area under confluence curve,"test compound dose 300 nM, dosing schedule: upfront, osimertinib-only DTP control AUC in same experiment: 28310, DMSO control AUC in same experiment: 49143",8680
CCOC(=O)c1ccnc(CNCC(=O)N(CC)CCN(C)C)c1 + C=CC(=O)Nc1cc(Nc2nccc(-c3cn(C)c4ccccc34)n2)c(OC)cc1N(C)CCN(C)C [osimertinib],area under confluence curve,"test compound dose 1000 nM, dosing schedule: sequential, osimertinib-only DTP control AUC in same experiment: 3562, DMSO control AUC in same experiment: 31840",3420
same,area under confluence curve,"test compound dose 1000 nM, dosing schedule: upfront, osimertinib-only DTP control AUC in same experiment: 19015, DMSO control AUC in same experiment: 31840",16700
COc1ccc(CCc2nc3cc(-c4c(C)noc4C)ccc3n2C[C@H](C)N2CCOCC2)cc1Cl + C=CC(=O)Nc1cc(Nc2nccc(-c3cn(C)c4ccccc34)n2)c(OC)cc1N(C)CCN(C)C [osimertinib],area under confluence curve,[1],6290
same,area under confluence curve,[2],9310
same,area under confluence curve,"test compound dose 1000 nM, dosing schedule: sequential, osimertinib-only DTP control AUC in same experiment: 12065, DMSO control AUC in same experiment: 48219",13500
same,area under confluence curve,[3],20400
same,area under confluence curve,[4],10700
same,area under confluence curve,"test compound dose 1000 nM, dosing schedule: upfront, osimertinib-only DTP control AUC in same experiment: 22645, DMSO control AUC in same experiment: 48219",37300
CCn1cc(-c2cccc(C(F)(F)F)c2)c2sc(C(=N)NC3CCS(=O)(=O)CC3)cc2c1=O + C=CC(=O)Nc1cc(Nc2nccc(-c3cn(C)c4ccccc34)n2)c(OC)cc1N(C)CCN(C)C [osimertinib],area under confluence curve,[1],4010
same,area under confluence curve,[3],6420
COc1cc(CCc2cc(NC(=O)c3ccc(N4CC(C)NC(C)C4)cc3)n[nH]2)cc(OC)c1 (centres undefined) + C=CC(=O)Nc1cc(Nc2nccc(-c3cn(C)c4ccccc34)n2)c(OC)cc1N(C)CCN(C)C [osimertinib],area under confluence curve,[2],4800
same,area under confluence curve,"test compound dose 1000 nM, dosing schedule: sequential, osimertinib-only DTP control AUC in same experiment: 10968, DMSO control AUC in same experiment: 21594",7160
same,area under confluence curve,[4],2090
same,area under confluence curve,"test compound dose 1000 nM, dosing schedule: upfront, osimertinib-only DTP control AUC in same experiment: 17834, DMSO control AUC in same experiment: 21594",6660
CN1CCN(c2nc(C3=C(c4c[nH]c5ccccc45)C(=O)NC3=O)c3ccccc3n2)CC1 [Sotrastaurin] + C=CC(=O)Nc1cc(Nc2nccc(-c3cn(C)c4ccccc34)n2)c(OC)cc1N(C)CCN(C)C [osimertinib],area under confluence curve,"test compound dose 1000 nM, dosing schedule: sequential, osimertinib-only DTP control AUC in same experiment: 10175, DMSO control AUC in same experiment: 27958",9060
same,area under confluence curve,"test compound dose 1000 nM, dosing schedule: upfront, osimertinib-only DTP control AUC in same experiment: 16134, DMSO control AUC in same experiment: 27958",10800
CN(C)C/C=C/C(=O)Nc1ccc(C(=O)Nc2cccc(Nc3ncc(Cl)c(-c4c[nH]c5ccccc45)n3)c2)cc1 + C=CC(=O)Nc1cc(Nc2nccc(-c3cn(C)c4ccccc34)n2)c(OC)cc1N(C)CCN(C)C [osimertinib],area under confluence curve,"test compound dose 1000 nM, dosing schedule: sequential, osimertinib-only DTP control AUC in same experiment: 11414, DMSO control AUC in same experiment: 31219",12600
same,area under confluence curve,"test compound dose 1000 nM, dosing schedule: upfront, osimertinib-only DTP control AUC in same experiment: 18848, DMSO control AUC in same experiment: 31219",21300
C[C@@H](c1ccc2nccn2c1)n1nnc2ncc(-c3cnn(C)c3)nc21 [Savolitinib] + C=CC(=O)Nc1cc(Nc2nccc(-c3cn(C)c4ccccc34)n2)c(OC)cc1N(C)CCN(C)C [osimertinib],area under confluence curve,"test compound dose 1000 nM, dosing schedule: sequential, osimertinib-only DTP control AUC in same experiment: 12535, DMSO control AUC in same experiment: 43316",7800
same,area under confluence curve,"test compound dose 1000 nM, dosing schedule: upfront, osimertinib-only DTP control AUC in same experiment: 15354, DMSO control AUC in same experiment: 43316",11900
